What was measured:
[1] = tested on: Vero E6 infected with SARS-CoV-2; assay: morphology score (similarity to uninfected cells); higher = more like uninfected cells; conditions: 24 h
[2] = tested on: Vero E6 infected with SARS-CoV-2; assay: SARS-CoV-2 infection rate relative to infected DMSO; higher = more infection, active = 60 or less; conditions: 24 h

Row | Structure (SMILES) | morphology score [1] | SARS-CoV-2 infection rate [2]
1 | OCCN1C[C@H](O)[C@@H](O)[C@H](O)[C@H]1CO [miglitol] (10 µM) | 0.11 | 106% (inactive)
2 | CO[C@@]12[C@H](COC(N)=O)C3=C(C(=O)C(C)=C(N)C3=O)N1C[C@@H]1N[C@@H]12 [mitomycin-C] (10 µM) | 0.101 | 104% (inactive)
3 | CC[C@@]1(O)C(=O)OCc2c1cc1n(c2=O)Cc2cc3cc(O)ccc3nc2-1 [10-hydroxycamptothecin] (10 µM) | -0.13 | 103% (inactive)
4 | CN[C@@H](C)C(=O)N[C@H]1CCCC[C@H]2CC[C@@H](C(=O)N[C@@H](c3ccccc3)c3cn(CCCCc4ccc(CCCCn5cc([C@@H](NC(=O)[C@@H]6CC[C@@H]7CCCC[C@H](NC(=O)[C@H](C)NC)C(=O)N76)c6ccccc6)nn5)cc4)nn3)N2C1=O (10 µM) | 0.155 | 98% (inactive)
5 | Cc1ccc(C(C)C)c(O)c1 [thymol] (10 µM) | -0.0243 | 112% (inactive)
6 | CN1CCN(C2=Cc3ccccc3Oc3ccc(Cl)cc32)CC1 (10 µM) | 0.217 | 106% (inactive)
7 | O=C([O-])C(O)[C@H](O)[C@@H](O)[C@H](O)[C@H](O)CO.O=C([O-])C(O)[C@H](O)[C@@H](O)[C@H](O)[C@H](O)CO.[Ca+2] (some centres not stated) [calcium-gluceptate] (10 µM) | -0.0282 | 114% (inactive)
8 | CC(C)(C)NCC(O)c1cc(Cl)c(N)c(Cl)c1 (configuration not stated) [clenbuterol] (10 µM) | -0.0972 | 110% (inactive)
9 | C/C(=N\NC(=N)N)c1cc(NC(=O)CCCCCCCCC(=O)Nc2cc(/C(C)=N/NC(=N)N)cc(/C(C)=N/NC(=N)N)c2)cc(/C(C)=N/NC(=N)N)c1 [semapimod] (0.833333 µM) | -0.352 | 115% (inactive)
10 | Cc1ccc2c(=O)c3ccccc3n(CCCN)c2c1C (10 µM) | -0.144 | 110% (inactive)
11 | CCOC(=O)[C@@H](N)Cc1ccc(O)c(O)c1 [etilevodopa] (10 µM) | -0.149 | 110% (inactive)
12 | CC(=O)N1CCN(C)CC1 [1-acetyl-4-methylpiperazine] (10 µM) | -0.0421 | 102% (inactive)
13 | COC(=O)C1=C(C)NC(C)=C(C(=O)OCCCN2CCC(c3ccccc3)(c3ccccc3)CC2)[C@@H]1c1cccc([N+](=O)[O-])c1 [dexniguldipine] (0.833333 µM) | 0.134 | 97.5% (inactive)
14 | CCC1(c2ccc(N)cc2)CCC(=O)NC1=O (configuration not stated) [aminoglutethimide] (10 µM) | -0.0825 | 110% (inactive)
15 | COc1cc(NC(=O)c2cccc(-n3cc(NC(=O)Nc4cccc(C)c4)cn3)c2)cc(OC)c1OC (10 µM) | -0.0791 | 104% (inactive)
16 | Cc1ccc2c(Br)cc(Br)c(OC(=O)c3ccccc3)c2n1 [broxaldine] (0.833333 µM) | 0.246 | 103% (inactive)
17 | CN(C)CCn1nnnc1SCC1=C(C(=O)O)N2C(=O)[C@@H](NC(=O)Cc3csc(N)n3)[C@H]2SC1 [cefotiam] (10 µM) | 0.212 | 100% (inactive)
18 | O=C(c1ccccc1)c1ccc2n1CCC2C(=O)O (configuration not stated) [ketorolac] (10 µM) | 0.000781 | 107% (inactive)
19 | CCCN(CCC)C(=O)C1=Cc2ccc(-c3ccc(C(=O)N4CCCC4)cc3)cc2N=C(N)C1 [motolimod] (10 µM) | 0.14 | 93% (inactive)
20 | CC(C)c1nnc(-c2ccc(-c3ccccc3)nc2)n1-c1cccc2nonc12 (10 µM) | -0.103 | 103% (inactive)
21 | CCOC(=S)SSC(=S)OCC [dixanthogen] (10 µM) | -0.0377 | 106% (inactive)
22 | CN(C)[C@@H]1C(O)=C(C(N)=O)C(=O)[C@@]2(O)C(O)=C3C(=O)c4c(O)ccc(Cl)c4[C@@H](O)[C@H]3C[C@@H]12 [demeclocycline] (10 µM) | 0.0306 | 96% (inactive)
23 | O=C(OOC(=O)c1ccccc1)c1ccccc1 [benzoyl-peroxide] (10 µM) | -0.0426 | 97.5% (inactive)
24 | CC(=O)N[C@@H](CS)C(=O)O [acetylcysteine] (10 µM) | 0.183 | 95.5% (inactive)
25 | CC(C)CN(C[C@@H](O)[C@H](Cc1ccccc1)NC(=O)O[C@H]1CCOC1)S(=O)(=O)c1ccc(N)cc1 [amprenavir] (10 µM) | 0.0911 | 110% (inactive)
26 | COc1ccc2c(c1)c(CC(=O)O)c(C)n2C(=O)c1ccc(Cl)cc1 [indomethacin] (10 µM) | 0.0755 | 104% (inactive)
